# In PubChem BioAssay (NCATS):
# Results filed as inconclusive are left out. Calls of active or inactive are those of the source. Calls follow the shape of the dose curve; as a rule, active = well fitted cell-killing curve with a large enough effect; inconclusive = small, poorly fitted or top-dose-only effect, or effect the other way; inactive = no such curve, though single readings can be large or run the other way.
# Test: qHTS of pediatric cancer cell lines to identify multiple opportunities for drug repurposing: Confirmatory screen for LAN-5 cells (AID 1347113); also: nearly all actives have a fitted effect of over 65% in size
# Conditions: LAN-5 neuroblastoma cell viability; series mostly up to 45.9 µM; activity change, negative = cytotoxicity: at the top concentration
# Excerpt: Drug repurposing or repositioning has been offered as a strategy for drug development in oncology programs. This approach has special potential for childhood cancers and other rare or orphan diseases, where the expected return on new drug development has been a disincentive to pharmaceuticals.
# In this project we exploit the poly-pharmacology of drugs to discover new indications via phenotypic screening of a panel of 19 well-characterized cell lines derived from solid tumors seen in children and adolescents. The goal is to identify approved drugs with previously unrecognized anticancer properties that has the potential to reveal new mechanisms and biological processes involved in carcinogenesis or drug resistance. We employed a titration-based paradigm (quantitative high-throughput screening or qHTS), where all compounds were tested at multiple concentrations for their effect on cell viability. Concentration-response curves (CRCs) were derived directly from the primary screen, and both potency and efficacy values were used to identify compounds with robust bioactivity profiles. We screened the NIH Chemical Genomics Center (NCGC) Pharmaceutical Collection (NPC) and Mechanism Interrogation Plate (MIPE) small molecule collections of approved and investigational compounds against these cell lines; and measured metabolically active cells after 48 hours of compound treatment as a proxy for cell viability.
# Assay Submitter: Nathalia J. Martinez, National Center for Advancing Translational Sciences, National Institutes of Health, Rockville, MD, USA; email: natalia.martinez@nih.gov
# [1] Shen, M et al. Quantitative high-throughput phenotypic screening of pediatric cancer cell lines identifies multiple opportunities for drug repurposing. Oncotarget 2017 Dec 19;9(4):4758-4772. PMID 29435139.
# The cells were obtained from University of North Carolina (UNC), Pediatric Preclinical Testing Program (PPT), and Coriell Institute (CI).
# qHTS cell viability assay:
# Cells were assayed in growth media at a density of 500-1,000 cells/well. Five microliters of cells were dispensed into 1,536-well, white, solid-bottom, TC-treated plates (Greiner Bio One) using a multidrop dispenser and incubated at 37 degrees C, 5% CO2, under a humidified atmosphere for 5 hours. Twenty-three nanoliters of compounds and controls (neutral control DMSO or positive control bortezomib at final concentration of 2.3 µM) were subsequently transferred by Kalypsys pintool. For primary screens, the MIPE collection was tested at 11-point dilutions (final concentrations range from 0.78 nM to 46 µM) and the NPC collection at 8-point dilutions (final concentrations range from 0.59 nM to 46 µM). Compounds tested in follow-up screens were assayed at 11-point dilutions. Cells were incubated for 48 hours, followed by addition of 3 µL of CellTiter-Glo (Promega). After a 15 min incubation at room temperature, samples were analyzed for luminescence intensity using a ViewLux High-throughput CCD imager equipped with clear filters.
# % is scaled to controls: 0 for no effect and ±100 for the full control effect; potency is read from the fitted curve at half-maximal effect.
SMILES,Potency,"activity change, negative = cytotoxicity",outcome
CC[C@@]1(O)C(=O)OCc2c1cc1n(c2=O)Cc2cc3ccccc3nc2-1,58.5 nM (active),–,–
O=C(O)CCCOc1ccc(Cl)cc1Cl,–,10% [at 95.5 µM] (inactive),–
CCCCCC[C@H]1C(=O)O[C@H](C)[C@H](NC(=O)c2cccc(NC=O)c2O)C(=O)O[C@@H](C)[C@@H]1OC(=O)CC(C)C,5850 nM (active),–,–
O=c1[nH]c2ccc(Cl)cc2c(N[C@@H]2CN3CCC2CC3)c1-c1nc2ccccc2[nH]1,1470 nM (active),–,–
C[C@@]12OC(=O)[C@]1([C@@H](O)[C@@H]1C=CCCC1)NC(=O)[C@H]2CCCl,737 nM (active),–,–
C[C@@H]1CC[C@@]2(OC1)O[C@H]1C[C@H]3[C@@H]4CC=C5C[C@@H](O[C@@H]6O[C@H](CO)[C@@H](O[C@@H]7O[C@@H](C)[C@H](O)[C@@H](O)[C@@H]7O)[C@H](O)[C@@H]6O[C@@H]6O[C@@H](C)[C@H](O)[C@@H](O)[C@@H]6O)CC[C@]5(C)[C@@H]4CC[C@]3(C)[C@@H]1[C@H]2C,4650 nM (active),–,–
Cc1c(C(=O)Nc2cccc(C(F)(F)F)c2)cc(-c2ccccc2)n1CCCN1CCOCC1,42700 nM (active),–,–
C[C@H]1CCCC=CC2C[C@H](O)C[C@@H]2[C@H](O)C=CC(=O)O1 (stereo partly drawn),117 nM (active),–,–
CC(=O)[O][Hg][c]1ccccc1,3290 nM (active),–,–
CC(C)N[C@@H]1CCn2c(=O)[nH]c3cccc(c32)[C@@H]1O,–,20.3% (inactive),–
Cc1[nH]nc2ccc(-c3cncc(OC[C@@H](N)Cc4c[nH]c5ccccc45)c3)cc12,2330 nM (active),–,–
O=C(N[C@H]1CN2CCC1CC2)c1ccc(Cl)cc1,23300 nM (active),–,–
CS(=O)(=O)c1ccc(C(=O)C2C(=O)CCCC2=O)c([N+](=O)[O-])c1,–,–,inactive
Cc1c(N)nc([C@H](CC(N)=O)NC[C@@H](N)C(N)=O)nc1C(=O)N[C@H](C(=O)N[C@@H](C)[C@H](O)[C@@H](C)C(=O)N[C@@H](C(=O)NCCc1nc(-c2nc(C(=O)NCCC[S+](C)C)cs2)cs1)[C@@H](C)O)C(O[C@H]1O[C@H](CO)[C@H](O)[C@@H](O)[C@@H]1O[C@H]1O[C@H](CO)[C@@H](O)[C@H](OC(N)=O)[C@H]1O)c1cnc[nH]1 (stereo partly drawn),–,–,inactive [at 45.9 µM]
CC(C)(O)C=CC(=O)[C@](C)(O)[C@H]1[C@H](O)C[C@]2(C)[C@@H]3CC=C4[C@@H](C=C(O)C(=O)C4(C)C)[C@]3(C)C(=O)C[C@@]12C,58.5 nM (active),–,–
CC(C)[C@]12O[C@@H]1[C@@H]1O[C@]13[C@]1(O[C@H]1C[C@@H]1C4=C(CC[C@@]13C)C(=O)OC4)[C@H]2O,147 nM (active),–,–
S=C(SSC(=S)N1CCCCC1)N1CCCCC1,1040 nM (active),–,–
COc1cc2cc(c1Cl)N(C)C(=O)C[C@H](OC(=O)C(C)C)[C@]1(C)O[C@H]1[C@H](C)[C@@H]1C[C@@](O)(NC(=O)O1)[C@H](OC)C=CC=C(C)C2,1170 nM (active),–,–
CC=C(C)C(=O)N[C@@H](c1ccccc1)[C@@H](O)C(=O)O[C@H]1C[C@@]2(O)[C@@H](OC(=O)c3ccccc3)[C@@H]3[C@]4(OC(C)=O)CO[C@@H]4C[C@H](O)[C@@]3(C)C(=O)[C@H](OC(C)=O)C(=C1C)C2(C)C,–,-35.8% (inactive),–
CCCN1CCO[C@@H]2c3cc(O)ccc3OC[C@@H]21,–,-10.4% (inactive),–
CC[C@@H]1[C@@H](C)O[C@@](O)([C@@H](C)[C@H](O)[C@H](C)[C@H]2OC(=O)C=CC=C[C@@H](C)[C@@H]([C@@H](C)[C@@H](O)[C@H](C)[C@@]3(O)C[C@H](O[C@H]4C[C@H](O)[C@H](O)[C@H](C)O4)[C@H](CC)[C@@H](C)O3)OC(=O)C=CC=C[C@@H]2C)C[C@H]1O[C@H]1C[C@H](O)[C@H](O)[C@H](C)O1,–,11.3% (inactive),–
CCC(=O)OC1CCC2C3CCC4=CC(=O)CC[C@@]4(C)C3CC[C@]12C (stereo partly drawn),–,-3.88% (inactive),–
C=CCON=C(C[C@H]1O[C@@H]2O[C@]3(C)CC[C@@H]4[C@H](C)CC[C@@H]([C@H]1C)[C@@]24OO3)[C@H]1O[C@@H]2O[C@]3(C)CC[C@H]4[C@H](C)CC[C@@H]([C@@H]1C)[C@@]24OO3,522 nM (active),–,–
Cc1ccccc1-n1c(Cn2ncc3c(N)ncnc32)nc2cccc(C)c2c1=O,522 nM (active),–,–
CO[C@H]1CCC(O[C@H]2C[C@H]([C@]3(C)CC[C@]4(C[C@H](O)[C@@H](C)[C@@H]([C@@H](C)C=C(C)C(=O)[C@H](C)C[C@H](C)C(=O)O)O4)O3)O[C@]3(O[C@@H]([C@H]4O[C@@](O)(CO)[C@H](C)C[C@H]4C)C[C@H]3C)[C@H]2C)O[C@H]1C (stereo partly drawn),2330 nM (active),–,–
O=C(O)COc1nc(Cl)c(Cl)cc1Cl,–,–,inactive
C[C@@H]1O[C@@H](O[C@@H]2C=C3CC[C@@H]4[C@@H](CC[C@]5(C)[C@H](c6ccc(=O)oc6)CC[C@@]45O)[C@@]3(C)CC2)[C@H](O)[C@H](O)[C@H]1O,58.5 nM (active),–,–
CC1=C(O)C(=O)C=C2C1=CC=C1[C@@]2(C)CC[C@@]2(C)[C@@H]3C[C@](C)(C(=O)O)CC[C@]3(C)CC[C@]12C,1850 nM (active),–,–
